The text below walks through data of publication PMC4242493, “Sequence specificity incompletely defines the genome-wide occupancy of Myc”.

Over roughly 33,000 sequences, “normalized occupancy” has its median near 0.075; the highest 2% begin near 0.095. What follows is part of a selection rich in the highest values, with near analogues and random picks from the rest.

MaxL homodimer, sequence (P61244 whole entry): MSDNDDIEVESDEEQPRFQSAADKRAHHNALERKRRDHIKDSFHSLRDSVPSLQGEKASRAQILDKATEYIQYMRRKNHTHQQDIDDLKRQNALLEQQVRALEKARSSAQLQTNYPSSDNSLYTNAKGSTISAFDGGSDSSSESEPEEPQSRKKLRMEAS

The assay has as its target MaxL homodimer (Homo sapiens, UniProt P61244 1-160). The assay can be described thus: universal protein-binding microarray (PBM); PBS-based mixture, 10 nM His-tagged protein dimer, 2% milk, 200 ng/uL BSA, 50 ng/uL salmon testes DNA, 0.02% TX-100; detection with Alexa 488 anti-His antibody;; high values mean tight binding. The settings on record: protein: recombinant; tags: C-terminal His-tag (pET21a); chain copies: 2; dsDNA, one strand shown. The essentials:
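Agilent 4 x 44 K arrays carrying the 'all 10-mer' universal design were incubated with His-tagged protein dimer at 10 nM. Protein that bound was tagged using fluorophore-conjugated anti-His antibody at 10 ng/μL, and a GenePix 4400A scanned the arrays to give an intensity for every 8-mer. Each binding occupancy value expresses an intensity relative to the top-ranked intensity.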
With GACGTGGC, the binding signal stood at 0.0846 normalized occupancy.

In the case of GCATAGCC, the binding signal worked out at 0.0775 normalized occupancy.

On to GCCCACGA, for which the binding signal was determined as 0.0823 normalized occupancy.

For the sequence CGGTACAC, the binding signal was found to be 0.0815 normalized occupancy.

On to GGCATGCC, for which the binding signal was 0.0932 normalized occupancy.

For CGACGCTA, the binding signal turned out to be 0.0724 normalized occupancy.

Take ACGTGTAC: the binding signal amounted to 0.0984 normalized occupancy.

For the sequence CATGTGAG, the binding signal amounted to 0.128 normalized occupancy.

Regarding ACGACGAG, the binding signal came to 0.0759 normalized occupancy.

As to AGTGTTCA, the binding signal came out at 0.0774 normalized occupancy.

On to AACATGTT, for which the binding signal is 0.0895 normalized occupancy.

Turning to ACGTGTAA, the binding signal was determined as 0.1 normalized occupancy.

For CACATGCG, the binding signal is 0.159 normalized occupancy.

As for CATACGCG, the binding signal came to 0.0762 normalized occupancy.

On to ACCATGAC, for which the binding signal came to 0.0839 normalized occupancy.

ACAAATGT: the binding signal is 0.079 normalized occupancy.

Take AAGCGTGT: the binding signal worked out at 0.0967 normalized occupancy.

Consider CATTAGAA, for which the binding signal amounted to 0.0752 normalized occupancy.

Take CATGGGAC: the binding signal came to 0.0894 normalized occupancy.

As to ACGAGAGG, the binding signal was 0.0776 normalized occupancy.

CAGCCGCA: the binding signal was determined as 0.0718 normalized occupancy.

For the sequence CTGCACGA, the binding signal was 0.0824 normalized occupancy.

As to AATGCACG, the binding signal amounted to 0.0974 normalized occupancy.

For CCCGCGGG, the binding signal was 0.0758 normalized occupancy.

For the sequence ACACGATA, the binding signal turned out to be 0.0824 normalized occupancy.

For AGTCTCGA, the binding signal stood at 0.0741 normalized occupancy.

On to ATGAGCGG, for which the binding signal was 0.0799 normalized occupancy.

Regarding GAATGTAC, the binding signal amounted to 0.0769 normalized occupancy.

In the case of TATGTGAA, the binding signal worked out at 0.0871 normalized occupancy.

As to ATAACACG, the binding signal is 0.0958 normalized occupancy.

For ACTTGGGG, the binding signal is 0.0791 normalized occupancy.

Consider CACCACGA, for which the binding signal stood at 0.082 normalized occupancy.

For the sequence GATATGGC, the binding signal was found to be 0.0846 normalized occupancy.

GCATGCCC: the binding signal was found to be 0.105 normalized occupancy.

With CACCATGA, the binding signal came out at 0.0873 normalized occupancy.

In the case of AGATGCTG, the binding signal turned out to be 0.078 normalized occupancy.

Turning to AATAACGT, the binding signal was determined as 0.0823 normalized occupancy.

On to AGCGTGGC, for which the binding signal turned out to be 0.108 normalized occupancy.

For the sequence ACCACCTA, the binding signal is 0.082 normalized occupancy.

In the case of CATGCTAC, the binding signal was 0.0953 normalized occupancy.

Take GTGCTGGA: the binding signal came out at 0.0813 normalized occupancy.

As for AGCGTCGC, the binding signal was 0.0721 normalized occupancy.

As for CAGGCGGG, the binding signal amounted to 0.0747 normalized occupancy.

With ATCATGAG, the binding signal was determined as 0.09 normalized occupancy.

As to ATAATGAC, the binding signal was found to be 0.0804 normalized occupancy.

Regarding GAGAACTA, the binding signal amounted to 0.0732 normalized occupancy.

With AAGTGTCT, the binding signal is 0.073 normalized occupancy.

As to AAGCATGG, the binding signal was 0.11 normalized occupancy.

For ATCACGTA, the binding signal worked out at 0.0829 normalized occupancy.

For TGCTAGCA, the binding signal is 0.0864 normalized occupancy.

In the case of CTAGAAGA, the binding signal was 0.0731 normalized occupancy.

With CACACGCC, the binding signal amounted to 0.0955 normalized occupancy.

Turning to ACATGGAA, the binding signal turned out to be 0.0918 normalized occupancy.

Consider ACGTGTGC, for which the binding signal came to 0.109 normalized occupancy.

Take AACGTGTC: the binding signal worked out at 0.101 normalized occupancy.

For ACCACATG, the binding signal was found to be 0.192 normalized occupancy.

As for TACGTGGA, the binding signal was found to be 0.0878 normalized occupancy.

On to AGCTACAA, for which the binding signal came out at 0.0722 normalized occupancy.

Consider ACACTCTG, for which the binding signal is 0.0741 normalized occupancy.

With AGTGCGCA, the binding signal worked out at 0.076 normalized occupancy.

Take CATCATGA: the binding signal was 0.0846 normalized occupancy.

For ACACAGTC, the binding signal came out at 0.0783 normalized occupancy.

With AGCATGAG, the binding signal came out at 0.102 normalized occupancy.

Regarding CACGTGCG, the binding signal is 0.641 normalized occupancy.

Consider CCACGGGA, for which the binding signal turned out to be 0.0794 normalized occupancy.

Turning to ACGCCGCT, the binding signal was 0.0763 normalized occupancy.

In the case of CTGCAGCA, the binding signal worked out at 0.0755 normalized occupancy.

Take CCGTGGCC: the binding signal was determined as 0.0738 normalized occupancy.

GTACGTTA: the binding signal turned out to be 0.0781 normalized occupancy.

Regarding ACAGCGAG, the binding signal was 0.0728 normalized occupancy.

Take GTCATGAC: the binding signal turned out to be 0.0806 normalized occupancy.

Regarding ACGGCATC, the binding signal amounted to 0.0761 normalized occupancy.

Take ACCAGAAC: the binding signal stood at 0.0763 normalized occupancy.

Consider AATGAGGG, for which the binding signal was determined as 0.0862 normalized occupancy.

For the sequence ACGCACGA, the binding signal amounted to 0.091 normalized occupancy.

AACACGGA: the binding signal amounted to 0.0756 normalized occupancy.

Consider TAGTTGGA, for which the binding signal stood at 0.0742 normalized occupancy.

As to CACCTGGA, the binding signal was 0.0905 normalized occupancy.

As to GCATGACC, the binding signal came out at 0.0988 normalized occupancy.

Turning to GCATGTGA, the binding signal came to 0.157 normalized occupancy.

Regarding ATGGGAGC, the binding signal amounted to 0.0768 normalized occupancy.

Consider AGTCACGG, for which the binding signal stood at 0.0774 normalized occupancy.

As for ATGCACGA, the binding signal was determined as 0.0913 normalized occupancy.

AAATGCTA: the binding signal was 0.0773 normalized occupancy.

With ACACGACT, the binding signal was determined as 0.0807 normalized occupancy.

Turning to CTATGCTA, the binding signal was found to be 0.0768 normalized occupancy.

As for CGGGTGAC, the binding signal worked out at 0.0779 normalized occupancy.

Turning to CCCATAAG, the binding signal stood at 0.0856 normalized occupancy.

Take ACGTGGTA: the binding signal was found to be 0.115 normalized occupancy.

For the sequence ACATGCGG, the binding signal was determined as 0.129 normalized occupancy.

Regarding AGCCACGG, the binding signal was 0.0742 normalized occupancy.

Consider AATCATGG, for which the binding signal was determined as 0.0832 normalized occupancy.

Turning to CCTTTATA, the binding signal came out at 0.0822 normalized occupancy.

As to GCATAAAA, the binding signal was 0.0781 normalized occupancy.

As for ACGTGTTG, the binding signal was found to be 0.109 normalized occupancy.

With AGGTGTTG, the binding signal was determined as 0.0828 normalized occupancy.

On to CAGACCCC, for which the binding signal is 0.085 normalized occupancy.

As for TATAAACA, the binding signal came out at 0.0776 normalized occupancy.

Turning to AAAATAGG, the binding signal was found to be 0.076 normalized occupancy.

With GACCATGC, the binding signal worked out at 0.109 normalized occupancy.

On to GAAAAGAA, for which the binding signal is 0.0746 normalized occupancy.

Regarding AAATGCTG, the binding signal turned out to be 0.0762 normalized occupancy.

Regarding ACCACGAT, the binding signal worked out at 0.0936 normalized occupancy.

With ACACGTAC, the binding signal amounted to 0.0858 normalized occupancy.

For CATGTTTA, the binding signal was determined as 0.0975 normalized occupancy.

As for CCTCGTTA, the binding signal turned out to be 0.0752 normalized occupancy.

Regarding CCATGAGC, the binding signal is 0.0818 normalized occupancy.

CATGCATG: the binding signal stood at 0.121 normalized occupancy.

Take GGATGCGA: the binding signal worked out at 0.0783 normalized occupancy.

For AGTGCATA, the binding signal is 0.0847 normalized occupancy.

GACCAGCA: the binding signal turned out to be 0.0755 normalized occupancy.

As for AGACATGC, the binding signal worked out at 0.102 normalized occupancy.
